Test results: PubChem BioAssay (Tox21)
Activity calls are given as the source filed them. Calls follow the shape of the dose curve; as a rule, active = well fitted curve in the direction sought with a large enough effect in the repeat runs; inconclusive = weak or mixed curves; inactive = flat fitted curve, though single readings scatter.

assay: qHTS assay to test for compound auto fluorescence at 535 nm (green) in HEK293 cells (AID 720680); conditions: green autofluorescence 485/535 nm; series mostly up to 91.3 µM
From the text: U.S. Tox21 Program National Center for Advancing Translational Sciences [NCATS] NIH Chemical Genomics Center [NCGC] U.S. Environmental Protection Agency [EPA] National Institutes of Environmental Health Sciences [NIEHS] National Toxicology Program [NTP] U.S. Food and Drug Administration [FDA] Tox21 Assay Overview: Compound auto fluorescence often interferes with screening of the compound library against various biological targets and signaling pathways. Some of these compounds may have fluorophoric properties. Such properties may interfere with the assay outputs resulting in false positives and/or negatives. To decrease such complications and ensure the compound activities are relevant in terms of biological response, the Tox21 10K compound library was screened for auto fluorescence. From the fluorophores used as reporter signals in our screening assays, the auto fluorescence equivalencies of compounds against three fluorophores have been evaluated: Triamterene, Fluorescein and Rose Bengal sodium for blue, green and red fluorescence, respectively. The fluorescence intensities were measured using Excitation/Emission wavelengths at 405/460nm, 485/535nm and 540/590nm for blue, green and red labels, respectively. This assay includes the green fluorescence data.
Tox21 Assay Protocol Summary: 2,000 HEK293 cells in 5 uL of culture medium containing 10% dialyzed FBS per well were dispensed into black wall/clear bottom 1536-well plates using a Multidrop Combi Dispenser (Thermo Scientific). The assay plates were incubated for 4-5 hr at 37C to allow cell attachment to the well bottom, followed by the transfer of 23 nL compound or DMSO vehicle by a pintool work station (Kalypsys, San Diego, CA). After the assay plates were incubated overnight at 37C and 5% CO2, fluorescence intensities in the assay plates were measured by an Envision (PerkinElmer, Shelton, CT) plate reader using three labels for measuring blue, green and red fluorescence at […] 460, 535 and 590nm respectively.

Row | Structure (SMILES) | outcome
1 | O=C1CN(/N=C/c2ccc([N+](=O)[O-])o2)C(=O)N1 | inactive
2 | O=NO | inactive
3 | Nc1ccc(C(=O)O)cc1 | inactive
4 | C/C=C/c1ccc(OC)cc1 | inactive
5 | Cc1cc(=O)[nH]c(=S)[nH]1 | inactive
6 | Cc1noc(NS(=O)(=O)c2ccc(N)cc2)c1C | inactive
7 | O=C(O)CCC(=O)O | inactive
8 | NNC(=O)c1ccncc1 | inactive
9 | NC(=O)c1cnccn1 | inactive
10 | CCCC(CCC)C(=O)O | inactive
11 | CC1(C)[C@@H]2CC[C@@]1(C)C(=O)C2 | inactive
12 | O=c1ccc2ccccc2o1 | inactive
13 | NC(=O)c1ccccc1O | inactive
14 | O=C(O)c1cc(N=Nc2ccc(S(=O)(=O)Nc3ccccn3)cc2)ccc1O | inactive
15 | Cn1c(=O)c2[nH]cnc2n(C)c1=O | inactive
16 | CC(C)[C@@H]1CC[C@@H](C)C[C@H]1O | inactive
17 | O=S(=O)(O)c1ccc2cc(O)ccc2c1 | inactive
18 | CC(O)C(=O)O (stereo not given) | inactive
19 | CCCNC(=O)NS(=O)(=O)c1ccc(Cl)cc1 | inactive
20 | O=C(O)c1cccc([N+](=O)[O-])c1 | inactive

Row | Structure (SMILES) | outcome
21 | Nc1ccn([C@H]2CC[C@@H](CO)O2)c(=O)n1 | inactive
22 | CCCCCCCCCCCCCCCC(=O)O | inactive
23 | C[C@]12C=CC(=O)C=C1CC[C@@H]1[C@@H]2[C@@H](O)C[C@@]2(C)[C@H]1CC[C@]2(O)C(=O)CO | inactive
24 | CCCCC1C(=O)N(c2ccccc2)N(c2ccccc2)C1=O | inactive
25 | Cc1cn([C@H]2C[C@H](N=[N+]=[N-])[C@@H](CO)O2)c(=O)[nH]c1=O | inactive
26 | Cc1ccccc1C(OCCN(C)C)c1ccccc1 (stereo not given) | inactive
27 | O=c1cc[nH]c(=S)[nH]1 | inactive
28 | Cc1cc(=O)n(-c2ccccc2)n1C | inactive
29 | CC(O)CN(CCN(CC(C)O)CC(C)O)CC(C)O (stereo not given) | inactive
30 | O=C(c1ccccc1)C(O)c1ccccc1 (stereo not given) | inactive
31 | CC(C)(Oc1ccc(C2CC2(Cl)Cl)cc1)C(=O)O (stereo not given) | inactive
32 | Cc1ccc(C)c(OCCCC(C)(C)C(=O)O)c1 | inactive
33 | O=C(O)CCCCC(=O)O | inactive
34 | CC(=O)Nc1nnc(S(N)(=O)=O)s1 | inactive
35 | CC(O)CO (stereo not given) | inactive
36 | O=C(O)c1[nH]n(-c2ccc(S(=O)(=O)O)cc2)c(=O)c1N=Nc1ccc(S(=O)(=O)O)cc1 | inactive
37 | O=C(O)c1cccnc1 | inactive
38 | NC(N)=NC(=O)c1nc(Cl)c(N)nc1N | inactive
39 | CC(=O)NS(=O)(=O)c1ccc(N)cc1 | inactive
40 | Cn1cc[nH]c1=S | inactive
